Experimental data: paper PMC5540273 (PLoS ONE, 2017)

Legend:
Conditions in all cases: concentration: 1 μM,replicates: in singlicate; n = 1
SNARK = system: T1, SNARK
T1 construct: gene NUAK2

SNRK = system: SNRK
SRC = system: SRC
SRMS = system: SRMS
SRPK1 = system: SRPK1
SRPK2 = system: SRPK2
SRPK3 = system: SRPK3
STK16 = system: STK16
STK33 = system: STK33
STK35 = system: STK35
STK36 = system: STK36
STK39 = system: STK39
SYK = system: SYK
SgK110 = system: SgK110
TAK1 = system: T2, TAK1
T2 construct: gene MAP3K7

TAOK1 = system: TAOK1
TAOK2 = system: TAOK2
TAOK3 = system: TAOK3
TBK1 = system: TBK1
TEC = system: TEC
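Further: KINOMEscan kinase panel screen.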

SMILES	%Inh (SNARK) [%]	%Inh (SNRK) [%]	%Inh (SRC) [%]	%Inh (SRMS) [%]	%Inh (SRPK1) [%]	%Inh (SRPK2) [%]	%Inh (SRPK3) [%]	%Inh (STK16) [%]	%Inh (STK33) [%]	%Inh (STK35) [%]	%Inh (STK36) [%]	%Inh (STK39) [%]	%Inh (SYK) [%]	%Inh (SgK110) [%]	%Inh (TAK1) [%]	%Inh (TAOK1) [%]	%Inh (TAOK2) [%]	%Inh (TAOK3) [%]	%Inh (TBK1) [%]	%Inh (TEC) [%]
Cc1cc(C(=O)Nc2ccc(Oc3ccc4nc(NC(=O)C5CC5)cn4n3)cc2)nn1-c1ccccc1	0	0	34	0	8	33	30	18	0	0	0	7	22	0	0	0	1	0	57	37
C[C@@H]1CCN(C(=O)CC#N)C[C@@H]1N(C)c1ncnc2[nH]ccc12	73	15	0	0	39	18	1	0	0	0	0	0		50		0	0	0	10	39
CNC(=O)c1ccccc1Sc1ccc2c(/C=C/c3ccccn3)n[nH]c2c1	77	9	4	0	82	12	21	12	0	25	24	0	5	0	15	0	0	0	36	0
Cc1ccc2c(-c3ccncc3)c(-c3ccc(F)cc3)nn2c1.Cl [GW461484]	4	0	7	5	0	17	0	8	14	0	53	21	26	0	70	0	0	0	21	0
Cl.Cl.NC[C@H](CC1CCCCC1)NC(=O)c1cc(Br)c(-c2ccnc3[nH]ccc23)s1 [GSK1581427]	90.5	0	28	0	82	14	87	27	89	23	0	6	19	82	0	42	0	4	1	0
CCn1c(-c2nonc2N)nc2c(C#CC(C)(C)O)nc(OCCN)cc21.Cl.Cl [GSK902056]	11	0	0	0	0	7	17	0	0	0	0	17	0	0	0	0	0	0	0	1
CN(C)CC(O)COc1ccc(Nc2nccc(-c3cnn4nc(N5CCOCC5)ccc34)n2)cc1 (centres unmarked) [GW767488]	93.6	31	5	100	76	8	80	98.7	54	5	56	79	4	0	63	59	34	37	58	7
O=C(NCCNc1ccnc(NCc2ccc(F)cc2)n1)c1cc2ccccc2s1 [GSK1379944]	31	0	4	0	13	0	0	78	0	0	2	1	14	17	0	0	14	0	19	21
Nc1nc(Nc2ccccc2)cc(-c2ccc3c(N)n[nH]c3c2)n1 [GSK2225749]	21	0	0	0	80	2	83	59	14	0	24	0	0	0	36	32	2	23	28	0
NC(=O)c1cc(-c2ccccc2)cc2c(C3CCNCC3)c[nH]c12 [GSK301362]	91.8	0	0	0	58	0	0	8	0	49	3	15	34	0	0	95.8	28	90	12	24
C[C@@H](Oc1cc(-c2cnn(C3CCNCC3)c2)cnc1N)c1c(Cl)ccc(F)c1Cl	96.7	6	83	18	3	0	33	0	0		0	0	8	83	33	31	48	36	65	2
CN(C)CCOc1ccc(-c2cc(-c3c[nH]nc3-c3ccccn3)ccn2)cc1 [GW835314]	19	80	20	0	0	0	19	75	0	0	47	0	26	0	26	23	0	0	18	13
Cl.Oc1cc(-c2nc(-c3ccccc3)[nH]c2-c2ccncc2)ccc1Cl [SB-386023]	24	0	88	12	0	0	5	7	0	0	53	0	0	32	9	11	29	5	10	1
CC(C)Nc1cc(-c2ccc3c(N)n[nH]c3c2)nc(N)n1 [GSK2221681]	17	0	0	0	69	0	43	19	0	0	0	3	3	0	2	4	0	0	35	0
COc1ccc(C[C@@H](CN)NC(=O)c2cc(Br)c(-c3ccnc4[nH]ccc34)s2)cc1.Cl.Cl [GSK1389063]	98.2	0	36	0	86	0	28	55	99.2	14	0	16	39	85	75	87	27	60	1	0
CC(C)N1C(=O)Cc2cc(Nc3ncc(C(F)(F)F)c(NCc4cccc(S(C)(=O)=O)c4)n3)ccc21	82	13	0	0	55	3	24	94.7	0	4	0	33	87	0	70	0	0	0	86	10
C[C@H]1Oc2cc(cnc2N)-c2c(nn(C)c2C#N)CN(C)C(=O)c2ccc(F)cc21	0	0	43	0	9	0	12	0	8	1	12	0	38	21	0	0	13	0	33	0
Cl.Cl.Nc1nc(-c2ccc3c(N)n[nH]c3c2)cc(N2CCCC(NC(=O)c3ccccc3)C2)n1 (centres unmarked) [GSK2286775]	21	0	0	0	56	0	53	31	0	0	0	0	0	0	0	0	0	0	76	6
O=C(NCCCN1CCOC1=O)c1cnc(NCc2cc(Cl)ccc2Cl)nc1NC1CCCC1	0	5	11	0	39	0	26	15	0	13	10	0	15	0	0	0	10	0	24	18
